# Bioassay records (PubChem)
# Shown are actives, neighbours in structure and some others; about 2.2% of the full set was active somewhere.
# GALK inh – qHTS Assay for Inhibitors of Human Galactokinase (GALK); P51570; Purified GALK, Kinase-Glo residual ATP luminescence; Potency, µM (titrated, usually from 57.5 µM), actives largely listed as inhibitors; 0.007% of 270,000 active; AID 1868, 2009
#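 5 nM enzyme, 35 uM ATP, 100 uM galactose, 20 mM HEPES pH8.0, 5 mM MgCl2; 1 h RT; residual ATP by Kinase-Glo Plus luminescence, qHTS format.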
# miR-21 reporter – qHTS Assay for Modulators of miRNAs and/orActivators of miR-21; HeLa miR-21 FLuc reporter, luciferase, 48 h; Potency, µM (titrated, usually from 38.3 µM), hits mostly activators; 340,000 tested, under 10 active;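 also: miR-21 action dims this reporter so a rising signal means less miR-21 action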
#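 Using DMEM plus 10% FBS, HeLa miR-21-FLuc cells are incubated with test compounds (final up to about 40uM) for 48 hours; firefly luciferase signal is then imaged following reagent-mediated lysis.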
# Nrf2 activator – qHTS of Nrf2 Activators; 0.31% of 410,000 active; AREc32 ARE-luciferase reporter (MCF7-derived line), luminescence, 24 h; AID 624171, 2012; Potency, µM (titrated, usually from 46.1 µM), hits mostly activators; also: nearly all actives have a fitted effect of over 65% in size
#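 Reporter line AREc32 (ARE-Fluc), seeded overnight in OPTI-MEM with 5% FBS; compound pin-transferred, 24 hr at 37 deg C, 5% CO2; luminescent read-out.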
# A549 tox – Nrf2 qHTS screen for inhibitors: counterscreen for cytotoxicity | Potency, µM (series often up to 46 µM), most hits filed as inhibitors | AID 504648, 2011 | A549 ARE-Fluc cells, CellTiter-Fluor viability, 18-24 h | 0.16% of 390,000 active
#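 A549 ARE-Fluc cells in 5% FBS OPTI-MEM, 5000 cells/well, rested 2 h then exposed to compounds in concentration-response for 18-24 h at 37 °C. Viability by CellTiter-Fluor fluorescence (Ex 405/Em 525) after 30 min; luciferase luminescence (BugLite, 15 min, RT) read afterwards.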
# Nrf2 inh – Nrf2 qHTS screen for inhibitors | A549 ARE-Fluc reporter, luciferase luminescence, 18-24 h | Potency, µM (series often up to 46 µM), usual class: inhibitors | 2.1% of 360,000 active | AID 504444, 2011; also: nearly all actives have a fitted effect of over 60% in size
#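 Reporter: ARE-Fluc in A549. Exposure: 18-24 h, 37 °C, 5% CO2, 5% FBS OPTI-MEM. Readouts: fluorescent cytotoxicity (CellTiter-Fluor), then luminescent Nrf2 signal after BugLite.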
# PI4K2A block – qHTS for small molecular inhibitors of PI4K2A | purified PI4K2A, ADP-Glo luminescence, 1 h; stronger effect = lower value | AID 1346378, 2018 | Phosphatidylinositol 4-kinase type 2-alpha (Homo sapiens), Q9BTU6 | activity change, negative = inhibition, % at 76.9 µM | 0.13% of 420,000 active; in the data active = activity change below about -50%; inconclusive = mostly about -30% to -49%
# Target sequence (Q9BTU6 whole entry, looked up): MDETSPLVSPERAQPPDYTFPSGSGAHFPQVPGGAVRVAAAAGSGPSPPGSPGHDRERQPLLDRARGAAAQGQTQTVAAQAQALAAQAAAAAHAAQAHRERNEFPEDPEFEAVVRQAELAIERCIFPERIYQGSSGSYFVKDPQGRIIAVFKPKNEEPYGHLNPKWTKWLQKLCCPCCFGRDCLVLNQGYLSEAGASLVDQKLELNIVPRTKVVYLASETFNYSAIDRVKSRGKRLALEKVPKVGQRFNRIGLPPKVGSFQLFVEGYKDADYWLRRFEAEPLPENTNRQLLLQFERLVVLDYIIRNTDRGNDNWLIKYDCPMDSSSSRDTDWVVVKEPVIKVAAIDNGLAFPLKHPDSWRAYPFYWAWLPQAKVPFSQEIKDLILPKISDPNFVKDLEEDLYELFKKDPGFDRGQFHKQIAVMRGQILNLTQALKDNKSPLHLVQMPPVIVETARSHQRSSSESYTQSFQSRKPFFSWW
#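 Compounds are screened against recombinant PI4K2A using PI as substrate and ATP, the latter dispensed at 300 microM. Reactions run one hour at ambient temperature before ADP-Glo detection; full inhibition defined by wells lacking enzyme.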
# Hits are given with their value; i = inactive; ? = inconclusive; nt = no result shown; [ ] = remark or other dose. Unless noted, calls follow the shape of the dose curve; as a rule, active = well fitted curve in the direction sought with a large enough effect; inconclusive = small, poorly fitted or top-dose-only effect, or another doubt; inactive = no such curve, though single readings can be large; an effect the other way counts as inactive or inconclusive.
SMILES,GALK inh,miR-21 reporter,Nrf2 activator,A549 tox,Nrf2 inh,PI4K2A block
O=C(CSc1nnc(Cc2cccs2)n1-c1ccc(Cl)cc1)Nc1ccc(OCc2ccccc2)cc1,nt,nt,nt,nt,nt,i
COc1ccc(-n2cc(-c3ccc4c(c3)OCO4)n(CC(=O)Nc3cc(Cl)ccc3C)c2=O)cc1,nt,i,i,i,?,i
CC(=O)c1c(C)[nH]c(C(=O)Nc2cccc(C#N)c2)c1C,i,i,i,i,?,i
CCOC(=O)c1c(C)[nH]c(C(=O)Nc2ccc(C)c(Cl)c2)c1C,i,i,nt,nt,nt,nt
Cc1ccc(NC(=O)c2ccc(=O)[nH]n2)cc1S(=O)(=O)Nc1ccc(SC(F)F)cc1,nt,nt,i,i,21µM,i
COc1ccc(Cn2c(C)nc3c(c2=O)c2nc4ccccc4nc2n3Cc2ccco2)cc1,nt,nt,i,i,18.4µM,i
c1ccc(-c2nc(-c3ccco3)cs2)nc1,i,i,13µM,i,?,i
O=C(Nc1ccc(F)c(S(=O)(=O)N2CCOCC2)c1)C1CCCCC1,nt,nt,i,i,i,i
CC(C)(C)NC(=O)COc1ccc(CNc2ncn[nH]2)cc1,i,i,i,i,i,i
COc1ccc(Cn2cc(CN3[C@H](Cc4ccccc4)COc4cc(Br)ccc4S3(=O)=O)nn2)cc1,nt,nt,nt,nt,nt,i
COC(=O)CN(c1nc(C)c(Br)c(OC)n1)S(=O)(=O)c1ccccc1,i,i,i,i,i,i
CCc1ccc(C(=O)Cn2ncc(Cl)c(Cl)c2=O)cc1,i,i,10µM,i,i,i
Cc1ccc(C(=O)/C=C/C(=O)O)cc1,i,i,22.4µM,i,i,i
COc1cccc2c1nc(C)c1cc(C)oc12,i,i,i,i,?,i
CCC1CCCCN1S(=O)(=O)c1ccc(NC(=O)c2ccncc2)cc1 (stereo unspecified),i,i,i,i,8.2µM,i
O=C(CSc1nnc(-c2ccccc2)n1-c1ccc(Cl)cc1)NN=Cc1c[nH]c2ccccc12,nt,nt,nt,nt,nt,i
CCN1/C(=C\C(=S)Nc2ccccc2)Sc2ccccc21,i,i,i,?,?,i
NC1=C(Cl)C(=O)c2ccccc2C1=O,nt,nt,i,?,16µM,i
CCCN(CCC)S(=O)(=O)c1ccc(C(=O)N2CCCc3ccccc32)cc1,i,i,i,i,18µM,i
O=Cc1ccc(N2CCN(S(=O)(=O)c3ccc4c(c3)CC(=O)N4)CC2)cc1,nt,nt,i,nt,nt,-56
O=C(Nc1c(C(=O)N2CCN(c3ccccc3F)CC2)oc2ccccc12)c1ccc(Br)o1,nt,i,i,i,23µM,i
C[C@@H]1CCN(C2CC2)S(=O)(=O)c2ccc(N3CC[C@H](O)C3)cc2O1,nt,nt,nt,nt,nt,i
O=C(NCc1cccc(Cl)c1)c1cc(COc2ccc3ncccc3c2)on1,i,i,i,i,10.3µM,i
CCc1nnc(NC(=O)c2ccc(S(=O)(=O)N(CCOC)CCOC)cc2)o1,i,i,i,i,i,i
O=C(COC(=O)c1c2c(nc3ccccc13)/C(=C/c1cccc([N+](=O)[O-])c1)CCC2)NC1CCS(=O)(=O)C1 (stereo unspecified),i,i,i[9.22 µM],i,23µM,i
SMILES,GALK inh,miR-21 reporter,Nrf2 activator,A549 tox,Nrf2 inh,PI4K2A block
Cn1c(=O)c2nc(NCc3ccccc3)sc2n(C)c1=O,nt,nt,2.5µM,i,?,i
CCOc1cccc(CNn2cnnc2)c1OCc1ccccc1Cl,i,i,i,i,i,i
C(=N/n1c2ccccc2c2ccccc21)/c1ccco1,i,i,3.2µM,i,nt,i
Cc1sc2nc(C3CC3)nc(SCC(=O)N3CCCc4ccccc43)c2c1C,i,i,nt,nt,nt,nt
COc1ccc(-c2noc(CSc3nnc(Cc4ccccc4)n3-c3cccc(C)c3)n2)cc1OC,i,i,i,i,?,i
CC1CCCCC1NC(=O)COC(=O)c1c2c(nc3ccccc13)/C(=C\c1ccco1)CC2 (stereo unspecified),nt,nt,i,i,i,-67
COc1cc(F)c(S(=O)(=O)N2CCN(S(=O)(=O)c3ccc4c(c3)OCCO4)CC2)c(F)c1,nt,nt,nt,i,i,nt
